Experimental data reported in PubChem BioAssay (NCI).
This is part of a sample that, as a whole, favours compounds with a hit. Of some 83,000 tested, about 20% had one in any assay.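 In brief: 96-well plates, 48 h treatment, single concentration, percent growth endpoint.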 Unmarked numbers belong to inactive results. Calls of active or inactive are those of the source.

The molecules below were run on OVCAR-3 ovarian (assay: NCI-60 one-dose screen, 48 h (100 = growth as untreated, 0 = no growth, -100 = all killed)). Details: 10 µM unless noted.
Method: Growth inhibition of the OVCAR-3 human tumor cell line is measured as a screen for anti-cancer activity. Cells are grown in 96 well plates and exposed to the test compound for 48 hours. Compounds are tested at a single concentration, which is 10^-5 M for most compounds. The reported endpoint is percent growth (GI% or GIPRCNT), where numbers from 0 - 100% represent growth inhibition, and numbers from -100% - 0 represent cell death. For example, a value of 40 represents 60% growth inhibition. A value of 0 means no net growth occurred over the course of the experiment. A value of -40 indicates 40% of cells at the beginning of the experiment died by the end of the experiment. A value of -100 means all cells are dead at the end of the experiment.
NCI-60 Human Tumor Cell Lines Screen was performed using the standard one-dose NCI protocol, which is described in more detail at https://dtp.cancer.gov/discovery_development/nci-60/default.htm.
Compounds with GIPRCNT values below 10 were considered active. Activity score was based on GIPRCNT using the following formula: […]
Score is 0 for GIPRCNT values of 100 or above, 50 for GIPRCNT values of 0, and 100 for GIPRCNT values of -100.

Question: `COC(=O)c1ccc(NC(=S)N2CCc3ccc([N+](=O)[O-])cc3C2)cc1O` was tested. Which growth did it give?
Answer: 116%

Question: With `c1ccc2c(NCCCN3CCOCC3)c3oc4ccccc4c3nc2c1` as the molecule, how does the growth read?
Answer: -19.6% (active)

Question: `COc1cc(-c2nc3ccc(-c4nnc(SCC(=O)Nc5ccc(C(C)=O)cc5)o4)cc3[nH]2)cc(OC)c1OC` was tested. Which growth did it give?
Answer: 119%

Question: How did the growth turn out when `COc1ccc(-c2cc(C(=O)N=Nc3c(O)[nH]c4ccccc34)c3ccccc3n2)cc1OC` was run?
Answer: 109%

Question: With `Clc1ccc2oc3c(NCCCn4ccnc4)c4ccccc4nc3c2c1` as the molecule, how does the growth read?
Answer: 76.7%

Question: With `COc1ccc(/C=N/NC(=O)c2[nH]c3ccc(Br)cc3c2-c2ccccc2)o1` as the molecule, how does the growth read?
Answer: 16.6%

Question: `C#Cc1nc(C2=C(C)C(OC(C)=O)/C(=N/OC(C)=O)C2)cs1` (stereo not given) was tested. Which growth did it give?
Answer: -15.8% (active)

Question: How did the growth turn out when `O=C(N/N=C/c1ccc[nH]1)c1[nH]c2ccc(Br)cc2c1-c1ccccc1` was run?
Answer: 22.2%

Question: `O=C(CN1C(=O)/C(=C/c2ccccc2)SC1=S)N1CCOCC1` was tested. Which growth did it give?
Answer: 115%

Question: For `O=C(CN1CCOCC1)NNc1ncnc2ccccc12`, which growth is on record?
Answer: 64.7%

Question: For `CCN1CCN(S(=O)(=O)c2oc(-c3ccc(Cl)cc3)nc2C#N)CC1`, which growth is on record?
Answer: 41.8%

Question: How did the growth turn out when `Nc1ncc(-c2ccc3ncnc(N4CCc5cc(F)c(Cl)cc54)c3c2)cc1CO` was run?
Answer: -19.8% (active)

Question: How did the growth turn out when `O=C(NNc1nc2cc(F)ccc2n2c(CN3CC4(COC4)C3)ccc12)c1cnccn1` was run?
Answer: 16.1%

Question: For `CN(C)CCCNc1c2ccccc2nc2c1oc1ccc(Cl)cc12`, which growth is on record?
Answer: 63.5%

Question: How did the growth turn out when `O=C1Nc2cc(Cl)ccc2/C1=C\c1ccc(OCc2ccc([N+](=O)[O-])cc2)cc1` was run?
Answer: 87.8%

Question: For `[Cl][Ru].c1ccc(-c2cc(-c3ccccn3)nc(-c3ccccn3)c2)cc1.c1ccc(-c2ccnc3c2ccc2c(-c4ccccc4)ccnc23)cc1`, which growth is on record?
Answer: -64.2% (active)

Question: Which growth does the source give for `CN1CCN(Cc2ccc(NC(=O)c3cncc(C#Cc4cnc5ccc(N6CCSCC6)nn45)c3)cc2C(F)(F)F)CC1` here?
Answer: -59.6% (active)

Question: Which growth does the source give for `CCOC(=O)c1c(Nc2ccccc2)nn2c(N)c(C#N)c(-c3ccc(F)cc3)nc12` here?
Answer: 110%

Question: For `CS(=O)(=O)c1ccc(-c2nc3ccccn3c2/C=N/Nc2nc(-c3ccc(Cl)cc3)cs2)cc1`, which growth is on record?
Answer: 124%

Question: Which growth does the source give for `Cc1nc(-c2cc3ccccc3oc2=O)ccc1C(=O)/C=C/c1ccc(Cl)c(Cl)c1` here?
Answer: 111%

Question: Which growth does the source give for `COc1cc2nc(-c3ccc(C(F)(F)F)cc3)cc(OCCCNCC3CCCO3)c2cc1OC` (stereo not given) here?
Answer: 65.4%

Question: With `Nc1c(C(=O)Nc2ccc(Cl)cc2)sc2nc(-c3cnccn3)cc(-c3cccs3)c12` as the molecule, how does the growth read?
Answer: 62.7%

Question: For `COc1cc(N=Cc2sc(Nc3nccs3)nc2O)cc(OC)c1OC`, which growth is on record?
Answer: 82.8%

Question: `CS(=O)(=O)Nc1ccc(-c2nn(-c3ccc(S(C)(=O)=O)cc3)cc2/C=C/C(=O)c2ccc(NC(=O)CO[N+](=O)[O-])cc2)cc1` was tested. Which growth did it give?
Answer: 116%

Question: How did the growth turn out when `COc1cc(-c2nc3ccc(-c4nnc(SCC(=O)Nc5ccc(C(=O)/C=C/c6ccc(Cl)cc6)cc5)o4)cc3[nH]2)cc(OC)c1OC` was run?
Answer: 97.9%

Question: How did the growth turn out when `O=C(N/N=C/c1ccc([N+](=O)[O-])o1)c1[nH]c2ccc(Br)cc2c1-c1ccccc1` was run?
Answer: 21.9%

Question: With `Cn1c(SCC(=O)Nc2ccc(-c3nc4ccc([N+](=O)[O-])cc4[nH]3)cc2)nc2ccccc2c1=O` as the molecule, how does the growth read?
Answer: 90.6%

Question: For `O=C1[C@H]2Cc3c([nH]c4ccccc34)[C@@H](c3ccc(Br)cc3)N2C(=O)CN1C1CCN(Cc2ccccc2)CC1`, which growth is on record?
Answer: 68.1%

Question: With `COc1ccc(/C=C/C(=O)c2ccc(NC(=O)CSc3nnc(-c4ccc5nc(-c6ccc(Cl)cc6)[nH]c5c4)o3)cc2)cc1` as the molecule, how does the growth read?
Answer: 111%

Question: Which growth does the source give for `Cc1nc2cnc(N)c(C#Cc3cncc(C(=O)Nc4ccc(Cl)c(C(F)(F)F)c4)c3)c2nc1C` here?
Answer: 39.3%

Question: `CCCCCCNC(=O)Oc1ccc(/C(=C(/C)c2ccccc2)c2ccc(OCCN3CCCCCC3)cc2)cc1` was tested. Which growth did it give?
Answer: 48.9%

Question: For `Cc1c(NC(=O)CSc2nc3sc4c(c3c(=O)n2-c2ccc(Cl)cc2)CCCC4)c(=O)n(-c2ccccc2)n1C`, which growth is on record?
Answer: 100%

Question: For `CCN1C(=S)N(CC)C2C1NN=C1SC(c3ccccc3)=CC(=O)N12` (stereo not given), which growth is on record?
Answer: 119%

Question: For `Cn1c(SCC(=O)c2cccs2)nc2ccccc2c1=O`, which growth is on record?
Answer: 98%

Question: With `NS(=O)(=O)c1cccc(Nc2nc(SCC(=O)c3ccc(Cl)cc3)nc3ccccc23)c1` as the molecule, how does the growth read?
Answer: 85.8%

Question: For `COc1cc(/C=C/C(=O)c2ccccc2)ccc1Oc1nc(NCCO)nc(N2CCOCC2)n1`, which growth is on record?
Answer: 124%

Question: Which growth does the source give for `C#Cc1nc(C2=C(C)C(O)CC2)cs1` (stereo not given) here?
Answer: 120%

Question: Which growth does the source give for `OC1CCN(CCCOc2c3ccccc3nc3c2oc2ccc(Cl)cc23)CC1` here?
Answer: 27.7%

Question: For `Cc1ccc(C(=O)Nc2cccc(C(F)(F)F)c2)cc1Nc1nc(-c2cnccn2)nc2c1cnn2C`, which growth is on record?
Answer: 97.9%

Question: With `COc1cc2nc(-c3ccc(Cl)cc3)cc(OCCCNCC3CCCO3)c2cc1OC` (stereo not given) as the molecule, how does the growth read?
Answer: 87.7%
